CYP2C9 activ – activators of human CYP2C9 | hit rate 1.4% among 96,000 | AID 1024 | activation factor at 5 µM | recombinant CYP2C9, luciferin-H conversion, luminescence; stronger effect = higher value; factor 1 = untreated enzyme, 0 = blocked | P11712;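 active means activation factor of 2 or more for CYP2C9 at a 5 µM dose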
Target sequence (P11712 whole entry, looked up): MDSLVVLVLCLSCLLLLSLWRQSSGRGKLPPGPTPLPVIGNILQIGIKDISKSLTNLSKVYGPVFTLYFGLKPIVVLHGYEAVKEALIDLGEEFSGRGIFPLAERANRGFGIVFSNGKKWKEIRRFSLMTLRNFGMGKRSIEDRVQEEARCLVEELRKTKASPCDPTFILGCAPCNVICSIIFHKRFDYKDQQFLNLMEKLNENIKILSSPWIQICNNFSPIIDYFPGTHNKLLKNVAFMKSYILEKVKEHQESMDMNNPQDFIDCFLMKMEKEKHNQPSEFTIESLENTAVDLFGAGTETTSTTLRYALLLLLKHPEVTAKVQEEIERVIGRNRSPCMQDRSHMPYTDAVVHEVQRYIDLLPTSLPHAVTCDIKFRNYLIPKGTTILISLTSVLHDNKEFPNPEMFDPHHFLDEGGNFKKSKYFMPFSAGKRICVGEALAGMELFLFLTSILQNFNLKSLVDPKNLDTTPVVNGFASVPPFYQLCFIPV
CYP2C19 inh – human CYP2C19 inhibition; P33261; CYP2C19 Supersomes, luciferin-H EGE luminescence, 30 min; inhibition, % at 5 µM; hit rate 21% among 96,000; AID 778;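 active means CYP2C19 inhibition above a set limit at 5 µM in the primary screen, cut at about 50% in these data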
Measles CPE – protection of cells from measles virus; Measles virus-infected cells, CPE protection, absorbance; hit rate 1.5% among 140,000; AID 841; protection (pct of control), % at 4 µM; in the data active means protection mostly above about 24%, no sharp cut-off; inactive means mostly below about 26%
CYP2C19 act – cytochrome P450 2C19 (human) activation | P33261 | 96,000 tested, under 10 active | recombinant CYP2C19, luciferin-H EGE luminescence; stronger effect = higher value; 0 = fully inhibited enzyme, 1 = untreated enzyme | activation factor at 5 µM;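 active means activation factor of at least 2 at 5 µM in the primary screen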
CYP2C9 inhib – blocks human cytochrome P450 2C9; hit rate 20% among 96,000; inhibition, % at 5 µM; CYP2C9 Supersomes, luciferin-H conversion, luminescence; AID 777; P11712;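 active means blocking of liver enzyme CYP2C9 beyond about 50% at 5 µM, limit read from the data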
Large screens that a line does not name were inactive. This is a sample that favours compounds with a hit; in the whole collection about 22% have one here.

CC1(C)CCCC2=C1CC1C(=O)N(Cc3cccnc3)C(=O)C1C2 (configuration not stated)	none
CC(C)c1nc2sc3c(c2c(=O)o1)CCCC3	CYP2C19 inh 51, CYP2C9 inhib 66
Cc1cc(NC(=O)/C(C#N)=C/c2ccc(-c3cccc(C(F)(F)F)c3)o2)n(-c2ccccc2)n1	none (no result: CYP2C9 activ, CYP2C19 inh, CYP2C19 act, CYP2C9 inhib)
CCOC(=O)c1c(C)[nH]c(C(=O)OCC(=O)Nc2cc(C)ccc2OC)c1C	none
Cc1c(C(=O)N2CCN(Cc3ccccc3)CC2)sc2ncnc(N3CCOCC3)c12	CYP2C19 inh 55
Cc1ccccc1NC(=O)c1sc2nc3c(c(-c4ccco4)c2c1N)CCCC3	CYP2C9 inhib 63.7
CCC1CCCCN1C/C=C/c1ccccc1[N+](=O)[O-] (configuration not stated)	none
CC(C)N(CC#CCC(O)(c1ccccc1)c1ccccc1)C(C)C	none (no result: CYP2C9 activ, CYP2C19 inh, CYP2C19 act, CYP2C9 inhib)
COc1ccc(C(=O)NCc2ccccc2)cc1S(=O)(=O)N1CCCc2ccccc21	CYP2C9 inhib 55
CC(C)(C)c1ccc(S(=O)(=O)N2CC(=O)Nc3ccccc32)cc1	CYP2C19 inh 82
O=C(NNS(=O)(=O)c1ccccc1[N+](=O)[O-])c1ccc(O)cc1	CYP2C9 inhib 68
COc1ccccc1-n1nnnc1SCc1cc2c(cc1Br)OCO2	CYP2C9 inhib 55.0
C=CCNC(=O)C1CC(=O)N(c2ccc(OCC(=O)Nc3ccccc3)cc2)C1 (configuration not stated)	CYP2C9 inhib 55
Cc1cc(N(C)C)ccc1[N+](=O)[O-]	none (no result: CYP2C9 activ, CYP2C19 inh, CYP2C19 act, CYP2C9 inhib)
CC(O)CNc1nc2ccccc2n1CC(=O)NCCc1ccc(Cl)cc1 (configuration not stated)	CYP2C19 inh 50
COc1ccc(CNc2ccc3cn[nH]c3c2)c(OC)c1OC	CYP2C19 inh 98, CYP2C9 inhib 86
CC(=O)c1c(C(C)=O)c(C)n(NC(=O)c2ccccc2O)c1C	CYP2C9 inhib 86
COc1ccccc1NC(=S)NCCc1ccc(Cl)cc1	CYP2C19 inh 70.6
C/C(CCc1ccco1)=N/NC(=O)CCC(=O)Nc1cccc(Cl)c1	none
Cc1cc(C(=O)NC2=NCCS2)cs1	none (no result: CYP2C9 activ, CYP2C19 inh, CYP2C19 act, CYP2C9 inhib)
O=C(Nc1nc(-c2ccccc2)cs1)C1COc2ccccc2O1 (configuration not stated)	none
N#CCCCSC1=C(C#N)C(c2ccccc2Cl)CC(=O)N1 (configuration not stated)	CYP2C19 inh 88
Cc1cccc(C(=O)N2CCN(C(=O)c3cccc(C)c3)C(C)C2)c1 (configuration not stated)	CYP2C19 inh 89, CYP2C9 inhib 78
CCN(CC)C(=O)CSc1nc2c(sc(=S)n2CC)c(=O)n1-c1ccccc1	none
CC1CC(C)CN(S(=O)(=O)c2cccc(C(=O)OCCN3CCCC3=O)c2)C1 (configuration not stated)	none
CC(C)(C)N1C(=O)Cc2c1nc(N)c1c(N)nc(N3CCCCC3CO)c(C#N)c21 (configuration not stated)	CYP2C9 inhib 75
CC1CCCCC1NC(=O)CSc1nnnn1-c1ccccc1 (configuration not stated)	CYP2C19 inh 89
COCCN(CCOC)S(=O)(=O)c1ccc(OC)cc1	none
CCc1ccc(NC(=O)CCNS(=O)(=O)c2cccc3nonc23)cc1	CYP2C9 inhib 55
COc1ccc(-n2c(Cc3cccn3C)nnc2SCC(=O)NCc2ccc(F)cc2)cc1	CYP2C19 inh 89
NC(=O)CSc1ncnc2c1cnn2Cc1ccccc1	none
CCOc1ccc(OCC(=O)N2CCOCC2)cc1	none
COC(=O)Oc1ccc(/C=N/NC(=O)CSCc2ccccc2Br)cc1OC	CYP2C19 inh 56, CYP2C9 inhib 67
Cc1nc2c(C(=O)NCCC3=CCCCC3)c[nH]n2c(=O)c1Cl	CYP2C9 inhib 56
Cc1cccc(NC(=O)C2=C(O)c3ccccc3N(C)S2(=O)=O)c1	none

From PubChem
